Source: PubChem BioAssay AID624331 (National Center for Advancing Translational Sciences (NCATS), 2012)
Results filed as inconclusive are left out. A call without a number means that no potency is given here. Active and inactive are the calls of the source. Calls follow the shape of the dose curve; as a rule, active = well fitted activation curve with a large enough effect; inconclusive = small, poorly fitted or top-dose-only effect; inactive = no such curve, though single readings can be large or run the other way.

Experiment: qHTS assay for re-activators of p53 using a Luc reporter: Hit Validation with no p53 Expressed
Conditions: p53-null cells, luciferase reporter counter-screen; series mostly up to 46.1 µM
In short: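 Counter-screen of primary hits in a cell line not transfected with p53, in Opti-MEM with 10% FBS; compounds at several concentrations (10 mM stock, 1:5; top 46.1 µM in well), 24 h at 37 deg C, 5% CO2. Luminescence read after 10 min with Amplite reagent.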
Potency is read from the fitted curve at half-maximal effect.

| SMILES | Potency |
| --- | --- |
| CN=c1scc(-c2cccs2)n1/N=C/c1ccc(O)c(O)c1O | inactive |
| Cc1ccc(NC(=S)NC(=O)C2CCCCC2)c(Br)c1 | inactive |
| Cc1ccc(OCCCNCCO)c(Br)c1 | inactive |
| O=C(NCCCc1ccccc1)c1cc(COc2c(F)cccc2F)on1 | inactive |
| CCS(=O)(=O)NCCc1csc(-c2ccccc2)n1 | inactive |
| CC1CCCN(C(=O)CN2C(=O)c3ccccc3S2(=O)=O)C1 (centres undefined) | inactive |
| CCN1CCN(/C=N/c2nc3c(s2)CCCC3)CC1 | inactive |
| CN(C)C(=O)c1ccc2c(c1[N+](=O)[O-])C(=O)c1ccccc1C2=O | inactive |
| Cc1cc(-c2nnc(SCc3ccccn3)o2)no1 | inactive |
| N#Cc1cc2c(nc1SCC(=O)Nc1nccs1)CCCCC2 | inactive |
| O=c1cc(-c2ccc3c(c2)OCCO3)oc2ccc(Cl)cc12 | inactive |
| O=C(/C=C/Nc1ccccc1C(=O)O)c1cccs1 | inactive |
| COCCCN(C(C)=O)c1nc(-c2ccc(OC)cc2)cs1 | inactive |
| Cc1ccc(OCC(=O)c2cc(C)n(C3CC3)c2C)c([N+](=O)[O-])n1 | inactive |
| COc1ccc2oc(C(=O)Nc3nc(C)cs3)c(C)c2c1 | inactive |
| CCN(CC)c1ccc2cc(-c3nc4ccccc4n3C)c(=O)oc2c1 | inactive |
| O=[N+]([O-])c1cccc(NC(=S)N2CCc3ccccc32)c1 | inactive |
| CCOc1cc(S(=O)(=O)NC2CCCCCC2)ccc1F | inactive |
| COCCn1c(SCC(=O)c2c(N)n(C3CC3)c(=O)[nH]c2=O)nnc1-c1cccc(C)c1 | inactive |
| O=C(NC(=S)Nc1nc2ccccc2s1)c1ccco1 | inactive |

| SMILES | Potency |
| --- | --- |
| CCc1cc2c(=O)c(-c3ccc4c(c3)OCCO4)coc2cc1OS(C)(=O)=O | inactive |
| CCN1C(=O)C(=O)N(CC(=O)c2cc(C)n(C3CC3)c2C)C1=O | inactive |
| C=CCn1c(C)cc(C(=O)CSc2nc3ccccc3o2)c1C | inactive |
| O=C(CCN1C(=O)/C(=C/c2ccccc2Cl)SC1=S)N1CCOCC1 | inactive |
| O=c1nc2sc3ccccc3n2c(=O)n1-c1cccc(Cl)c1 | inactive |
| N#Cc1ccccc1NC(=O)c1cccc(COc2ccc(Cl)cc2Cl)c1 | 0.116 µM (active) |
| CCOC(=O)N(Cc1ccccc1)C(C(=O)O)C(C(=O)O)N(Cc1ccccc1)C(=O)OCC (centres undefined) | inactive |
| N#CC1=C(N)N2C(=C(C#N)C13CCCCC3)SC1CCCCC12O (centres undefined) | inactive |
| COc1ccc(NC(=O)/C(Cl)=C(/Cl)S(=O)(=O)Cc2ccc(C)cc2)cn1 | inactive |
| O=C(c1cccc(Br)c1)c1coc2ccc(O)cc12 | inactive |
| CCOc1ccc2c(c1)C(=NNC(=O)c1ccncc1)c1cc(OCC)ccc1-2 | inactive |
| Cc1ccccc1C(=O)Nc1ccc(Br)cn1 | inactive |
| Cc1cccc(N2CCN(S(=O)(=O)c3ccc4c(c3)CCC(=O)N4)CC2C)c1 (centres undefined) | inactive |
| N#Cc1nc(COc2ccccc2)oc1N1CCOCC1 | inactive |
| C=CCOc1c(OC)cc(/C=N/Nc2cccc(C(=O)O)c2)c(Br)c1Br | inactive |
| COc1ccc(N(C(=O)Nc2ccc(Cl)cc2)C2=NCCC2)cc1 | inactive |
| Cc1c(/C(O)=C2/C(=O)C(=O)N(Cc3cccnc3)C2c2cccs2)cnn1-c1ccccc1 (centres undefined) | inactive |
| C/C(=N/NC(=S)Nc1ccccc1)c1ccc2c(c1)OCO2 | inactive |
| COc1ccc(C2=NN(C(C#N)c3ccc(OC)cc3)C(c3ccccc3)C2)cc1 (centres undefined) | inactive |
